The whole screen tested about 1,300 compounds, of which about 380 (29%) were called active. Inconclusive results (about 37%) are left out. Some of the results follow. Unmarked numbers belong to inactive results. Calls follow the shape of the dose curve; as a rule, active = well fitted inhibition curve with a large enough effect; inconclusive = small, poorly fitted or top-dose-only effect; inactive = flat fitted curve, though single readings scatter.
target: Thyrotropin receptor (Homo sapiens) (UniProt P16473); assay: qHTS for antagonists of the Thyroid Stimulation Hormone Receptor: Hit Validation in Primary Screen; settings: TSHR-expressing cells, cAMP antagonist mode; series mostly up to 58 µM; activity change, negative = inhibition: at the top concentration; also: nearly all actives have a fitted effect of over 80% in size;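 as to activity change, negative = inhibition: cAMP by competitive HTRF where cellular cAMP lowers the 665 nm FRET signal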
Outline: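 TSHR-expressing cells were pretreated with compound, then stimulated with TSH at EC80 (4nM final) for 2 hours at 37 deg C. Cellular cAMP measured by competitive HTRF (anti-cAMP cryptate, cAMP-d2) after 30 min at room temperature.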
% is scaled to controls: 0 for no effect and ±100 for the full control effect; potency is read from the fitted curve at half-maximal effect.

Thyrotropin receptor (Homo sapiens), sequence (P16473 whole entry, looked up): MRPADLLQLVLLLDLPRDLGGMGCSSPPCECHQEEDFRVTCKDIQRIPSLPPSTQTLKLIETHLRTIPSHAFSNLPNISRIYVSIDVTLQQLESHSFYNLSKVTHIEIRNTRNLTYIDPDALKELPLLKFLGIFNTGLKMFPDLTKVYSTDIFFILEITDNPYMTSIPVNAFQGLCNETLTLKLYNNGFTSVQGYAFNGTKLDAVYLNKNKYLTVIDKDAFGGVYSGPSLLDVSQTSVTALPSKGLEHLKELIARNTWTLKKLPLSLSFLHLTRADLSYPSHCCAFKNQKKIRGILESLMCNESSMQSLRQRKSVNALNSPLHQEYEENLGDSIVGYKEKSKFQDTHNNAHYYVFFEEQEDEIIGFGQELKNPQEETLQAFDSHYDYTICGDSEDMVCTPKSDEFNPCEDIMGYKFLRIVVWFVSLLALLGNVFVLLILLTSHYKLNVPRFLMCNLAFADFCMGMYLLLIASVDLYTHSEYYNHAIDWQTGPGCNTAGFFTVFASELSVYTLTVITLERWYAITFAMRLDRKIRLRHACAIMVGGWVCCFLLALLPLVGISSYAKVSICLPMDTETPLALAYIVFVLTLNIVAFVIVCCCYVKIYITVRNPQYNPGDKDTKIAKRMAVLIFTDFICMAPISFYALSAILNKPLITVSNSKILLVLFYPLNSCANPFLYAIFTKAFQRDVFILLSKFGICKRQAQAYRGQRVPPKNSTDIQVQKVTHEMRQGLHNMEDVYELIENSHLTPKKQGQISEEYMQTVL

SMILES | activity change, negative = inhibition [%] | Potency
O=C(Nc1nc2ccc(F)cc2s1)C1CCN(S(=O)(=O)c2cc([N+](=O)[O-])ccc2Cl)CC1 | – | 19 µM (active)
Cc1ccc(-n2[nH]c(C)c(/C=N/Nc3ccc([N+](=O)[O-])cc3[N+](=O)[O-])c2=O)cc1 | – | 6.75 µM (active)
CN(C)c1ccc(NC(=O)C2C3C=CC(C3)C2C(=O)O)cc1 (stereo not given) | -8.9 | –
CC(C)(C)c1ccc(C(=O)CC(Sc2ccc(Cl)cc2)C(=O)O)cc1 (stereo not given) | – | 37.9 µM (active)
O=C(NCCS(=O)(=O)N1CCN(c2ccccc2)CC1)C1CC(=O)N(c2ccccc2)C1 (stereo not given) | -3.46 | –
COc1ccc(C(=O)c2ccccc2)c2c(O)ccc(C(=O)c3ccccc3)c12 | – | 12 µM (active)
O=C(c1ccc(Cl)c(S(=O)(=O)N2CCCCC2)c1)N1CCCC1 | -7.26 | –
O=C(N[C@H]1C/C=C\C(c2ccc(F)cc2)N(Cc2ccccc2)C(=O)C1)OCC1c2ccccc2-c2ccccc21 (stereo not given in full) | -7.35 | –
COc1ccc(-c2ccc(SCc3ccccn3)nn2)cc1OC | 0.461 | –
COc1cc(NC(=O)Cn2nc(C(F)(F)F)c(Br)c2C)cc([N+](=O)[O-])c1 | – | 26.9 µM (active)
COc1cccc(N2CCN(c3ncnc4c3cnn4-c3ccc(C)cc3C)CC2)c1 | – | 10.7 µM (active)
Cc1ccc(S(=O)(=O)NCCNS(=O)(=O)c2ccc(C)cc2)cc1 | -7.12 | –
CC1CCCC(NC(=O)CN2C(=O)COc3ccccc32)C1C (stereo not given) | -7.14 | –
COc1cccc(OCC(O)CN2CC(C)CC(C)C2)c1 (stereo not given) | -4.21 | –
O=C(Nc1ccc(Cl)c(Cl)c1)c1cccc(S(=O)(=O)NCc2cccnc2)c1 | – | 13.5 µM (active)
Cc1nnc(Sc2cc(NCCCO)c([N+](=O)[O-])c3nonc23)s1 | – | 33.8 µM (active)
N#CC(C#N)=NNc1ccc(S(=O)(=O)N2CCCCC2)cc1 | – | 3.01 µM (active)
O=C1NC(=O)/C(=C/c2ccccc2Oc2ccc(Cl)cc2)S1 | -8.27 | –
O=c1nc(/C=C/c2ccccc2C(F)(F)F)cc(C(F)(F)F)[nH]1 | -8.07 | –
O=S(=O)(Nc1ccc2cn[nH]c2c1)c1cc(Br)ccc1Br | – | 21.3 µM (active)

SMILES | activity change, negative = inhibition [%] | Potency
N#C/C(=C\c1ccc(O)c([N+](=O)[O-])c1)c1nc2ccccc2s1 | – | 6.75 µM (active)
CCSc1ncc(Cl)c(C(=O)Nc2ccccc2OC)n1 | -2.3 | –
COc1ccc(CNC(=O)C2CCCN2C(=O)NCc2ccccc2)cc1 (stereo not given) | -7.69 | –
CN(Cc1ccccc1)S(=O)(=O)c1ccc(OCC(=O)NCc2ccccn2)cc1 | -6.28 | –
Cc1ccc(NC(=O)Cn2nnc(C(=O)NCCc3ccccc3)c2N)c(C)c1 | -7.03 | –
COc1cc(C(=O)N/N=C/c2cn(Cc3ccccc3)c3ccccc23)ccc1O | -12 | –
O=C(Nc1nnc(C2CC2)s1)c1ccc(Cl)c(S(=O)(=O)N2CCc3ccccc3C2)c1 | – | 3.79 µM (active)
COc1cc(OC)c(NC(=O)Cn2cnc3sc(C)c(S(=O)(=O)N4CCOCC4)c3c2=O)cc1Cl | -6.91 | –
CCCN1C(=O)c2ccc(C(=O)Nc3cc(C)ccc3O)cc2C1=O | -0.893 | –
COc1ccc(NC(=O)c2ccc3ccccc3n2)cc1S(=O)(=O)Nc1ccccc1Cl | -2.39 | –
CCCCOCCCNc1ncnc2c1[nH]c1ccccc12 | – | 30.1 µM (active)
COc1ccc(F)cc1CN1CCN(C(=O)CCC(=O)Nc2nnc(CC(C)C)s2)CC1 | -4.64 | –
COc1cccc(CN(C)C(=O)c2ccc(Oc3ccccc3)cc2)c1OC | – | 37.9 µM (active)
Nc1ccccc1N=Cc1ccc(-c2cccc(Cl)c2)o1 | – | 37.9 µM (active)
COc1ccc(C2c3ccc(O)cc3Oc3ncn(Cc4ccco4)c(=N)c32)cc1 (stereo not given) | -6.31 | –
O=C(CCC(=O)Nc1ccccc1)N/N=C/c1ccncc1 | -9.39 | –
CCN(CCCNC(=O)Cn1ncc2c([nH]c3ccc(C)cc32)c1=O)c1cccc(C)c1 | -2.65 | –
CC(=O)c1c(O)cc(O)c(C(C)=O)c1O | – | 30.1 µM (active)
CCCCCc1c2c(cc(O)c1C(=O)O)OC(=O)c1c(cc(OC)cc1C(=O)CCCC)O2 | – | 33.8 µM (active)
O=C(N/N=C/c1cccc(Oc2ccc([N+](=O)[O-])cc2[N+](=O)[O-])c1)c1cncc(Br)c1 | – | 30.1 µM (active)
